Test results from the supplement of paper PMC10849652.
Targets with a hit are over-represented here; the source holds about 7,900 in all. About 0.6% of all pairs of compound and target were hits. A number with no mark means an inactive call.

What was measured:
Assay in all cases: log2 fold change, soluble protein after heating vs DMSO (PISA); higher = thermal stabilisation; K562 cells, 10 uM, 30 min; active = over 0.2 and 3.5 SD of the protein, either way, in both replicates (recomputed)
[1] = compound: NC(=O)Nc1cc(-c2cccc(F)c2)sc1C(=O)N[C@H]1CCCNC1
In short: (§1)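 Soluble protein was quantified by TMTpro 16plex LC-MS/MS after channel sums were equalised. It was obtained as the supernatant after 21,000xg for 90 min from pooled aliquots of K562 cells (2×10^6 cells/mL, 10 μM compound, 30 min) heated for 3 min across 48°C-58°C and extracted in PBS with 0.5% NP-40 at 4°C. Thermal stability values are relative to control samples and come from duplicates. They are given as log2 fold changes.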

[2] = compound: NC(=O)c1cnc(N[C@@H]2CCCC[C@@H]2N)nc1Nc1cccc(-n2nccn2)c1
In short: as §1

[3] = compound: NC1(c2ccc(-c3nc4ccn5c(=O)[nH]nc5c4cc3-c3ccccc3)cc2)CCC1
In short: as §1

[4] = compound: NCC(=O)Nc1ccc(-n2nc(C(F)(F)F)cc2-c2ccc3c(ccc4ccccc43)c2)cc1
In short: as §1

entinostat = compound: Nc1ccccc1NC(=O)c1ccc(CNC(=O)OCc2cccnc2)cc1 [entinostat]
In short: as §1

vorinostat = compound: O=C(CCCCCCC(=O)Nc1ccccc1)NO [vorinostat]
In short: as §1

citarinostat = compound: O=C(CCCCCCNC(=O)c1cnc(N(c2ccccc2)c2ccccc2Cl)nc1)NO [citarinostat]
In short: as §1

silmitasertib = compound: O=C(O)c1ccc2c(c1)nc(Nc1cccc(Cl)c1)c1ccncc12 [silmitasertib]
In short: as §1

[5] = compound: O=C1NC(=O)C(c2cnc3ccccn23)=C1c1cn2c3c(cc(F)cc13)CN(C(=O)N1CCCCC1)CC2
In short: as §1

[6] = compound: c1cc(OCCN2CCCCC2)cc(-c2n[nH]c3ccc(-c4nnc[nH]4)cc23)c1
In short: as §1

entospletinib = compound: c1cn2cc(-c3ccc4cn[nH]c4c3)nc(Nc3ccc(N4CCOCC4)cc3)c2n1 [entospletinib]
In short: as §1

Chain of UniProt Q96EE3 (Q96EE3 whole entry, looked up): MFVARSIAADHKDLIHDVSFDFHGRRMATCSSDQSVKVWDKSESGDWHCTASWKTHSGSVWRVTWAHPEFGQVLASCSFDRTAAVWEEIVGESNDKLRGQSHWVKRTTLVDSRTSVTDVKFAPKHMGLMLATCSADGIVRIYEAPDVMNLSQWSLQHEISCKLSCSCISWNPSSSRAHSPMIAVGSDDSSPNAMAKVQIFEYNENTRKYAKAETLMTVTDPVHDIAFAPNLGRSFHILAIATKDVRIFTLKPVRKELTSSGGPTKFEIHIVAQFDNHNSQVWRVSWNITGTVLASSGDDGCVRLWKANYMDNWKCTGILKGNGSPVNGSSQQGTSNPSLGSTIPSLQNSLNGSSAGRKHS
Chain of UniProt P35244 (P35244 whole entry, looked up): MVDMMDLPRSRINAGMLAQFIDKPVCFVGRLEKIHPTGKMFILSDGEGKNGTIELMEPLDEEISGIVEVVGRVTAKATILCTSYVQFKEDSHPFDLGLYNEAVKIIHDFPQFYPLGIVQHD
Chain of UniProt Q96D15 (Q96D15 whole entry, looked up): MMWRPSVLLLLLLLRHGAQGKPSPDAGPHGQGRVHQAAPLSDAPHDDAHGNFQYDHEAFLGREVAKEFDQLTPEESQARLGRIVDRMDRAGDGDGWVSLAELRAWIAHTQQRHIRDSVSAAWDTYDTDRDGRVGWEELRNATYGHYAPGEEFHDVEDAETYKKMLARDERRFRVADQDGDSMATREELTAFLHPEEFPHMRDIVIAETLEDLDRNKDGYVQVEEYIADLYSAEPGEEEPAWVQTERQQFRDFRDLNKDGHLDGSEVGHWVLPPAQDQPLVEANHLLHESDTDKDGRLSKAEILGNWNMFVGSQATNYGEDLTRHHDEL
Chain of UniProt Q96EV2 (Q96EV2 whole entry, looked up): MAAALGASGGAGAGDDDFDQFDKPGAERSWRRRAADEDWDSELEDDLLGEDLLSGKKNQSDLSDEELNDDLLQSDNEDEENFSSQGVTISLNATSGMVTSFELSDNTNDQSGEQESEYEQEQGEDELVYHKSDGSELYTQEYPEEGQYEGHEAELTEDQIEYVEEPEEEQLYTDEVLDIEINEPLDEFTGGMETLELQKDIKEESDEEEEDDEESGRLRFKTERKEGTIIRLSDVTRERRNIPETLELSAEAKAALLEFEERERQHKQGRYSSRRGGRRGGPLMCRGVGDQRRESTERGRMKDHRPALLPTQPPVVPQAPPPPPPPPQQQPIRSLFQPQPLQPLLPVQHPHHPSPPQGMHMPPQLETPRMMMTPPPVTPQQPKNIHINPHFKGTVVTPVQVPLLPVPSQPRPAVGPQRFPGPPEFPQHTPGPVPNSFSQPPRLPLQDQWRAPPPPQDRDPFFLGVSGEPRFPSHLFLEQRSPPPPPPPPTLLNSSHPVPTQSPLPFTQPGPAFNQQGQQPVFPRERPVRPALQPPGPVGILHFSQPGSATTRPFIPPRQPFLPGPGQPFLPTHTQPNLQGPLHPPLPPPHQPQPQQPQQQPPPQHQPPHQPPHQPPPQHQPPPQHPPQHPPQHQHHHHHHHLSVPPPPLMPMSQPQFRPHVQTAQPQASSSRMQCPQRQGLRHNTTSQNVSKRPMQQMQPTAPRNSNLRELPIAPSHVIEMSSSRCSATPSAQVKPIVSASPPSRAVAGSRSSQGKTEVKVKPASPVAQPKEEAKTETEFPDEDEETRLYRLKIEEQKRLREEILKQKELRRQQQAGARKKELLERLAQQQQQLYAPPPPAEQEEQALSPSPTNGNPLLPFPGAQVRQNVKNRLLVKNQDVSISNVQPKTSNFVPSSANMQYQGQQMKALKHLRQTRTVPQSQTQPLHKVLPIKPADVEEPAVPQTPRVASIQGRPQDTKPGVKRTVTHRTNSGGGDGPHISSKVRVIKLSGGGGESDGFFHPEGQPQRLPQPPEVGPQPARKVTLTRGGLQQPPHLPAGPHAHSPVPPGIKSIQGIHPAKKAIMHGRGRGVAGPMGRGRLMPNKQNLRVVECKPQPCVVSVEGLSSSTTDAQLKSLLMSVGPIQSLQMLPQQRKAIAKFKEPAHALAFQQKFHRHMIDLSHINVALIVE
Chain of UniProt Q8WXD2 (Q8WXD2 whole entry, looked up): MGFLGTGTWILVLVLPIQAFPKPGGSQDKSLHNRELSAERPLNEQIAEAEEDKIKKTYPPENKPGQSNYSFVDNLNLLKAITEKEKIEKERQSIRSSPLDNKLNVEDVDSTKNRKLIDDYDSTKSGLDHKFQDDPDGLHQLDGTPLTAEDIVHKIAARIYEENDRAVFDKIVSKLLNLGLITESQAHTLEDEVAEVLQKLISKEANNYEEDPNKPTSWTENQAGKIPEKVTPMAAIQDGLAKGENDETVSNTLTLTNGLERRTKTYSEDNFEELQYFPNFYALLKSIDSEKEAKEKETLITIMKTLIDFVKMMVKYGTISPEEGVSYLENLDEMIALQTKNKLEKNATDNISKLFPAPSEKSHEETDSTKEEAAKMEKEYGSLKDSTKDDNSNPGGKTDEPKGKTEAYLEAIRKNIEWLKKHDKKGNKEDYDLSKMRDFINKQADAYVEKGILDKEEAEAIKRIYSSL
Chain of UniProt Q5VZM2 (Q5VZM2 whole entry, looked up): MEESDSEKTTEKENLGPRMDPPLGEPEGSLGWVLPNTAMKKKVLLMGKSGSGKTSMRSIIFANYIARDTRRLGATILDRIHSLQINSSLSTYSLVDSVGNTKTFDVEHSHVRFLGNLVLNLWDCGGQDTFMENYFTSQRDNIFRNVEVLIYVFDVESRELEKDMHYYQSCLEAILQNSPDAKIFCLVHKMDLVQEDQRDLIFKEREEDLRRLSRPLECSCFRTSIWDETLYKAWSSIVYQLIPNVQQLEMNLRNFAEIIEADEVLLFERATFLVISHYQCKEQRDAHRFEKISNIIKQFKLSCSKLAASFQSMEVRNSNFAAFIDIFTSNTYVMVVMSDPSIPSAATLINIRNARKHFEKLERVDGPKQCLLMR
Chain of UniProt Q5VTB9 (Q5VTB9 whole entry, looked up): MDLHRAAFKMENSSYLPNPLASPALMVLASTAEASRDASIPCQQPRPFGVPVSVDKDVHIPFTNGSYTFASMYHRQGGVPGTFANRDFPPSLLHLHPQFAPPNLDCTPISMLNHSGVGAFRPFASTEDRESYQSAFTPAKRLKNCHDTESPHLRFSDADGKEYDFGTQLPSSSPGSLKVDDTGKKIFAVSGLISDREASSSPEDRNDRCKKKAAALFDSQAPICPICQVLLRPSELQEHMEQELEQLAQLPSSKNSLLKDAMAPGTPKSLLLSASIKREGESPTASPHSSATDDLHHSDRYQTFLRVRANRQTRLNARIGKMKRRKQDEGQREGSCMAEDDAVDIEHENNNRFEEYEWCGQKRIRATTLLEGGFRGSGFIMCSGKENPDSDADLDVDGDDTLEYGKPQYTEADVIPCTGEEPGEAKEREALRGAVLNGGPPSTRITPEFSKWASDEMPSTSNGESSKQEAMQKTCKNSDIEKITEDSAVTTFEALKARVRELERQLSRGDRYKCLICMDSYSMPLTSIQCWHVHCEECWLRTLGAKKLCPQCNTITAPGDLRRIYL

| Target | log2 fold change [1] | log2 fold change [2] | log2 fold change [3] | log2 fold change [4] | log2 fold change (entinostat) | log2 fold change (vorinostat) | log2 fold change (citarinostat) | log2 fold change (silmitasertib) | log2 fold change [5] | log2 fold change [6] | log2 fold change (entospletinib) |
| --- | --- | --- | --- | --- | --- | --- | --- | --- | --- | --- | --- |
| RAC3 (UniProt P60763) | -0.142 | 0.067 | 0.058 | -0.002 | -0.14 | -0.037 | -0.007 | 0.016 | -0.083 | 0.176 | 0.071 |
| RRAGB (UniProt Q5VZM2) | 0.112 | -0.017 | -0.317 (active) | 0.023 | 0.012 | 0.018 | -0.006 | 0.031 | 0.008 | 0.05 | -0.04 |
| RCN3 (UniProt Q96D15) | -0.042 | -0.027 | 0.105 | -0.013 | -0.027 | -0.122 | -0.063 | -0.002 | -0.039 | 0.12 | -0.156 |
| RBM8A (UniProt Q9Y5S9) | -0.044 | 0.075 | -0.045 | -0.068 | 0.037 | -0.025 | 0.03 | 0.011 | -0.019 | -0.076 | 0.061 |
| RNF220 (UniProt Q5VTB9) | 0.01 | -0.019 | -0.002 | -0.06 | -0.037 | 0.052 | 0.043 | 0.025 | -0.075 | -0.038 | -0.021 |
| SEH1L isoform 1 (UniProt Q96EE3) | 0.007 | -0.027 | -0.014 | -0.004 | -0.04 | 0.022 | 0.064 | 0.076 | -0.027 | -0.065 | 0.007 |
| RBM33 (UniProt Q96EV2) | 0.019 | -0.055 | -0.024 | 0.003 | 0.027 | 0.037 | 0.042 | 0.038 | -0.003 | -0.046 | 0 |
| RPA3 (UniProt P35244) | 0.044 | 0.086 | -0.021 | 0.371 (active) | 0.102 | -0.005 | 0.1 | -0.007 | -0.164 | -0.071 | -0.02 |
| SCG3 (UniProt Q8WXD2) | 0.028 | -0.051 | 0.114 | 0.061 | 0.009 | 0.025 | -0.015 | -0.029 | 0.018 | -0.098 | 0.091 |
| RAVER1 (UniProt E9PAU2) | -0.063 | -0.35 | -0.1 | -0.32 | 0.211 | 0.207 | 0.166 | -0.022 | -0.244 | -0.088 | 0.073 |
